About 6,500 targets were measured; listed, in parts, are those with a hit and a random draw of the rest. About 2% of all pairs of compound and target were hits.

Chain of UniProt Q7Z3T8 (Q7Z3T8 whole entry, looked up): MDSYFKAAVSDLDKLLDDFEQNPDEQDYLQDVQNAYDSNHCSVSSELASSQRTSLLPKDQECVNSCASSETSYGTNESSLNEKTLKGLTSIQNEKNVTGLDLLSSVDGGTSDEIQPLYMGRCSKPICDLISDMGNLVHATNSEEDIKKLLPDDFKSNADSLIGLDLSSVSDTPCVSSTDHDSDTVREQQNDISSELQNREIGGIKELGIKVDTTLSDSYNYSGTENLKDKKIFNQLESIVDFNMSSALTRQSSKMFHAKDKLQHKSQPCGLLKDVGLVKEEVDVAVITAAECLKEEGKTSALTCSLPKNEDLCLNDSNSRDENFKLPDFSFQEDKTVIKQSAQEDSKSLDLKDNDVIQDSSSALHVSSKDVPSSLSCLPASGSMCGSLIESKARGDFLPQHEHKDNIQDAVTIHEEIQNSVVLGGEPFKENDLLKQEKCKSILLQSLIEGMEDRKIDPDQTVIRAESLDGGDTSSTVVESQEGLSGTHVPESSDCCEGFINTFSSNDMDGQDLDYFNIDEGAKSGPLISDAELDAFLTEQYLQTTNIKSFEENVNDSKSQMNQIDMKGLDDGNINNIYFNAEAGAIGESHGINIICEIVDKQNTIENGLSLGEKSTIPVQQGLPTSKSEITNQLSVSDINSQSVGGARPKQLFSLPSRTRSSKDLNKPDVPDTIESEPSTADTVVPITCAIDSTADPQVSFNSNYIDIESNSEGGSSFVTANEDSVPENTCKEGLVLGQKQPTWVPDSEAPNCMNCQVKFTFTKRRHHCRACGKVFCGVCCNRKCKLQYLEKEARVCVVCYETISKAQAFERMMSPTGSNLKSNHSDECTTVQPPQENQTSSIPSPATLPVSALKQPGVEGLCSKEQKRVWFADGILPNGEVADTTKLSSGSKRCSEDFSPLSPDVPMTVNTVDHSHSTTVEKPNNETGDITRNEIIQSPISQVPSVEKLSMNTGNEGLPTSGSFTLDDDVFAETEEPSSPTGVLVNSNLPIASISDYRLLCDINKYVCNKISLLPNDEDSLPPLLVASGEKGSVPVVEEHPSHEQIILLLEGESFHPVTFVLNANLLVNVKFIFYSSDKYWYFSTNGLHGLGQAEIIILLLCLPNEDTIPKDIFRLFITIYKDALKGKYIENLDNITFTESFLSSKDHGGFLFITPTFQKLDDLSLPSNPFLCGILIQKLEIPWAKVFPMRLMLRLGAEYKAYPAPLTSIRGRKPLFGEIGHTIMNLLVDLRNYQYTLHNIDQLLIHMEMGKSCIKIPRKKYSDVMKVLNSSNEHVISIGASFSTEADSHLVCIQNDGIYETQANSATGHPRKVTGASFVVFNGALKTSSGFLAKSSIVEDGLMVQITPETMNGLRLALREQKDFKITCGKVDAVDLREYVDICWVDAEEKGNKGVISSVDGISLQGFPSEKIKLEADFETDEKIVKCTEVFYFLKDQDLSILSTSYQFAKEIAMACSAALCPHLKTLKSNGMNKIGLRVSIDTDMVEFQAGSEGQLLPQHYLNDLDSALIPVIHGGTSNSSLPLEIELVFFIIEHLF
Chain of UniProt Q8WU79 (Q8WU79 whole entry): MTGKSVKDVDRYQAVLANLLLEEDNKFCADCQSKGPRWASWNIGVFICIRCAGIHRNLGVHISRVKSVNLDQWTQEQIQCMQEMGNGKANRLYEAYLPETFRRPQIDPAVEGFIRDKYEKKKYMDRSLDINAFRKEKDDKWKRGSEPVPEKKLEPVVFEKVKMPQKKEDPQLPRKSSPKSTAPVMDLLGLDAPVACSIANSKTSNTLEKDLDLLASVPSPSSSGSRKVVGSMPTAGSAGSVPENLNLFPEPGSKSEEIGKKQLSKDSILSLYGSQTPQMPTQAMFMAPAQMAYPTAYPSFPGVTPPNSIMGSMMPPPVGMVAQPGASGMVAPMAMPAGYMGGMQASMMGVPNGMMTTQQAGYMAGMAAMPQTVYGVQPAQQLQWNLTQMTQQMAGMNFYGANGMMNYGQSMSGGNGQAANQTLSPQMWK
Chain of UniProt Q92576 (Q92576 whole entry, looked up): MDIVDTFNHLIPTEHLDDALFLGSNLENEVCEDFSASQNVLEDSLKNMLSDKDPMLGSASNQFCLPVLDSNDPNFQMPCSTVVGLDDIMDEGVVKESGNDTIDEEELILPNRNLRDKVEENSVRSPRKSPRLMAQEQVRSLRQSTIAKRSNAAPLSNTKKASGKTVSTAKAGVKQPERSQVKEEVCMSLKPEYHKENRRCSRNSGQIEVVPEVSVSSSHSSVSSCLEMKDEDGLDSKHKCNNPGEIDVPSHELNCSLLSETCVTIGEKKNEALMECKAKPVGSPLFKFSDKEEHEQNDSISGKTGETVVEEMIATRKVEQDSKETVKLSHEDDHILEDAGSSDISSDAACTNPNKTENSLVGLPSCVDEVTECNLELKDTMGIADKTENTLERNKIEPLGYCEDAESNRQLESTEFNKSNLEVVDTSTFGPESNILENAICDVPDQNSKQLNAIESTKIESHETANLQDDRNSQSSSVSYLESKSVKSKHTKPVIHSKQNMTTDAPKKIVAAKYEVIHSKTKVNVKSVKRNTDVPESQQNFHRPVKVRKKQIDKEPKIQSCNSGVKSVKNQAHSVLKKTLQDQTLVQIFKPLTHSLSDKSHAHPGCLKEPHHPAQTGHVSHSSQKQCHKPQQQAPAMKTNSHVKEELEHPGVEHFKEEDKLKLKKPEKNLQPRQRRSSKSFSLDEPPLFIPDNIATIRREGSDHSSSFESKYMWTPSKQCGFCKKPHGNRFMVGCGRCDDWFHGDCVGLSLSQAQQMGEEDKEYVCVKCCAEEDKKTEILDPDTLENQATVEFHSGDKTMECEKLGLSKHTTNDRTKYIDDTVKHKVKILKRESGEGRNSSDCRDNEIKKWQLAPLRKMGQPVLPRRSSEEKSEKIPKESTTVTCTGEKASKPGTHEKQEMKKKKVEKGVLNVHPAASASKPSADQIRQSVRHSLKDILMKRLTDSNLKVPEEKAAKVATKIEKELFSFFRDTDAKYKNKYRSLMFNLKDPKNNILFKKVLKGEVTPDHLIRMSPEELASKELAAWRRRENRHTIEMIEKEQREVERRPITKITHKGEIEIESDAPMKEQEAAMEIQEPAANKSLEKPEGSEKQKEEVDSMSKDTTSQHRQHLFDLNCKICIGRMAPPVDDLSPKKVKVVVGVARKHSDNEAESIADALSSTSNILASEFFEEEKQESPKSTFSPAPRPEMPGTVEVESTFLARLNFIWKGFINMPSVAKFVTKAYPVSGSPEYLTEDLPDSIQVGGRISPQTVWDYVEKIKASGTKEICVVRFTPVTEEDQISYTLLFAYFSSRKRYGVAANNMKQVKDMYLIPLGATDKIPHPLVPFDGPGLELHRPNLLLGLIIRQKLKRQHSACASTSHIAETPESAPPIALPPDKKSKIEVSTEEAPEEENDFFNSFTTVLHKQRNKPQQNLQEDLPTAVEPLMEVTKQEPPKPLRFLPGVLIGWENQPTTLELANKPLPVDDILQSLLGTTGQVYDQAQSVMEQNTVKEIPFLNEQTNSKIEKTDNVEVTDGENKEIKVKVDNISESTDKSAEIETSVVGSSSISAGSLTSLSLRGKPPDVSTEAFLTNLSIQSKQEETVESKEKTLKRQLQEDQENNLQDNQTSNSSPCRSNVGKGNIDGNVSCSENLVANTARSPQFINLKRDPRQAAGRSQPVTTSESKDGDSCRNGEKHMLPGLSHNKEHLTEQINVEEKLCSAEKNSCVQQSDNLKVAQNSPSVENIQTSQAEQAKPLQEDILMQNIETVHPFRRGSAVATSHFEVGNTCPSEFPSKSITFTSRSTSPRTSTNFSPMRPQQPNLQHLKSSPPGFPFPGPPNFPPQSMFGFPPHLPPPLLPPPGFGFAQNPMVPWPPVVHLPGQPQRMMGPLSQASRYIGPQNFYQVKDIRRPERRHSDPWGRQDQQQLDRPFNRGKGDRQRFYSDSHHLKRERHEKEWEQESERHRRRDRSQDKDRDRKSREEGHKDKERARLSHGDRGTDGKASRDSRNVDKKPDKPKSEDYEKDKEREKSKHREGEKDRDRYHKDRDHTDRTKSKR
Chain of UniProt Q6PI48 (Q6PI48 whole entry, looked up): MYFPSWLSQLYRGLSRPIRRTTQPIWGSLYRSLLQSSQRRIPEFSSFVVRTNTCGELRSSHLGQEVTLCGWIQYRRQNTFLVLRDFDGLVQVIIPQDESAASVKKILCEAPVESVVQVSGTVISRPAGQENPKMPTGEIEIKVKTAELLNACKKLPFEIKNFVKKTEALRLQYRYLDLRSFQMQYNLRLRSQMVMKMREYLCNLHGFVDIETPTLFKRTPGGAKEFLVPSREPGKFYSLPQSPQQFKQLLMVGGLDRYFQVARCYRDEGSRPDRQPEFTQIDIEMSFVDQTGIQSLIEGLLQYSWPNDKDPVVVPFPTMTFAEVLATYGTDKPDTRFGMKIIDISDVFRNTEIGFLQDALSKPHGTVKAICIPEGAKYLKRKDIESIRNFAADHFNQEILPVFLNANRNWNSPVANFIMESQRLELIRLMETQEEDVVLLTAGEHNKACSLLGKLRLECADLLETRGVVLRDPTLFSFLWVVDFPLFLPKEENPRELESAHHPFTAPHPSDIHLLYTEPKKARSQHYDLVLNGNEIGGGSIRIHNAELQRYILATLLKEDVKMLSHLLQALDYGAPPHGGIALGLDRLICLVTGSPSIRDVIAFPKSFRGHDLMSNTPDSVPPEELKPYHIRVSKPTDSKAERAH

Compound in this assay: COC(=O)C#Cc1ccccc1 [methyl 3-phenylpropiolate]
In words: log2 ratio of iodoacetamide-alkyne labeling of the cysteine site, DMSO over compound (competition); higher = stronger covalent engagement of the cysteine by the compound, active = 1 or more. The conditions noted are these: 500 µM; treatment time 1 h; system: HEK293T cell lysate. The essentials: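 HEK293T lysate (2 mg/mL) was treated with DMSO or electrophile (500 µM, 1 h, ambient temperature), then iodoacetamide alkyne (1 h), clicked to sCIP-TMT reagents, pooled, trypsin-digested overnight at 37 °C, streptavidin-enriched and acid-eluted. Peptides were run on Orbitrap Eclipse LC-MS/MS with FAIMS and quantified in FragPipe. The log2 competition ratio per cysteine is mean control-channel over mean compound-channel reporter intensity. Duplicate channels and three replicates were used, and cysteines quantified in only one replicate were excluded.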
Take PHF3 C1616 (UniProt Q92576): the “log2 ratio of iodoacetamide-alkyne labeling” value (“log2 ratio” below) is 1.14 (active).
Then UBR2 C1619 (UniProt Q8IWV8), with 0.0476 (inactive); and PRPF8 C435 (UniProt Q6P2Q9), with 1.24 (active); and UniProt Q7Z2T5_C239, with 1.28 (active).
For the target SMCR8 C644 (UniProt Q8TEV9), the “log2 ratio” value is 0.488 (inactive).
Then DARS2 C371 (UniProt Q6PI48), with 0.442 (inactive); and NEK9 C11 (UniProt Q8TD19), with 1.21 (active); and ZFYVE16 C895 (UniProt Q7Z3T8), with 0.597 (inactive).
Consider SMAP2 C196 (UniProt Q8WU79), for which the “log2 ratio” value was 0.318 (inactive).
Then PDCD6IP C40 (UniProt Q8WUM4), with 0.812 (inactive); and ATRIP C74 (UniProt Q8WXE1), with 0.563 (inactive); and UniProt Q8NFC6_C2164, with 0.286 (inactive).

The values are drawn from the supplement of paper PMC11006884.
